TbPYK inhibitor – blocks Trypanosoma brucei pyruvate kinase. Q57TT1. TbPYK enzyme, Kinase-Glo Plus ATP luminescence, 45 min. Potency, µM (top dose mostly 76.8 µM), without a hit: top-dose activity, negative = inhibition, hits mostly inhibitors. hit rate 0.12% among 410,000. AID 624173; further: potency means the concentration at half of the fitted maximal effect; on the % scale 0 is the no-effect control and ±100 the full control effect; nearly all actives have a fitted effect of over 50% in size
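Screened from lowest to highest concentration, compounds were pinned into TbPYK/substrate mixtures, and ADP (130 uM final) was added. Plates sat at room temperature for 45 min prior to Kinase-Glo Plus detection by luminescence.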
Shiga inhibitor – blocks Shiga toxin action in Vero cells; inhibition, % at 38.7 µM; hit rate 9.2% among 290,000; Vero cells, Shiga toxin protein synthesis inhibition reporter; in the data active means inhibition mostly above about 28%, no sharp cut-off; inactive means mostly below about 43%; further: 0% is about no effect
FBPA Giardia inh – Giardia lamblia aldolase inhibition; hit rate 0.71% among 290,000; A8B2U2; Potency, µM (titrated, usually from 59.6 µM), inactives show at the highest dose activity, negative = inhibition, most hits filed as inhibitors; AID 2451; purified Giardia FBPA; further: potency means the concentration at half of the fitted maximal effect; on the % scale 0 is the no-effect control and ±100 the full control effect; nearly all actives have a fitted effect of over 55% in size
Target sequence (A8B2U2 whole entry, looked up): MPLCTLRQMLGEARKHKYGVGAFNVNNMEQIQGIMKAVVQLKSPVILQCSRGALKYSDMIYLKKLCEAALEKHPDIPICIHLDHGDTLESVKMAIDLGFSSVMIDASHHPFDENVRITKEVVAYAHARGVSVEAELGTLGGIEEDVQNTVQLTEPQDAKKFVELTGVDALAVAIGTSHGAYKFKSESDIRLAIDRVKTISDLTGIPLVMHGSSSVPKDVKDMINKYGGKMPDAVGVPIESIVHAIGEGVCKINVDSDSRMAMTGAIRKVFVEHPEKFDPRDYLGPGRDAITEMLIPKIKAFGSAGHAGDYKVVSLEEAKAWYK
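Giardia FBPA (40 nM reagent) was preincubated 10 min at RT with compound (up to 57.5 uM final), then substrate plus GAPDH/TPI/NAD/arsenate coupling system with diaphorase/resazurin was added; resorufin fluorescence (525/598 nm) was read after 20 min.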
Sm TGR block – blocks Schistosoma mansoni thioredoxin glutathione reductase. Q962Y6. purified TGR, DTNB reduction, TNB absorbance 405 nm. Potency, µM (doses to about 114 µM), inactives show at the highest dose activity change, negative = inhibition, actives largely listed as inhibitors. hit rate 3% among 360,000; further: potency means the concentration at half of the fitted maximal effect; on the % scale 0 is the no-effect control and ±100 the full control effect; nearly all actives have a fitted effect of over 60% in size
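TGR 20 nM + NADPH 100 uM (dispensed conc.), cpd preinc 15 min RT; start with NADPH (500 uM addition) then DTNB (15 mM addition). Kinetic TNB absorbance, 405 nm filter. Four-parameter Hill fit across titration.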
CHX counter – counter-screen for Shiga toxin inhibitors: cycloheximide protein synthesis inhibition; max response, %; cell reporter, cycloheximide protein synthesis inhibition counterscreen; hit rate 12% among 300,000; in the data active means max response mostly above about 13%, no sharp cut-off; inactive means mostly below about 14%; further: read at 38.3 µM for the half of the compounds with a filed dose; 0% is about no effect
LmPK inh – LmPK (Leishmania mexicana) enzyme inhibition; purified LmPK, Kinase-Glo ATP luminescence, 1 h; Potency, µM (titrated, usually from 57.5 µM), for inactives: top-dose activity change, negative = inhibition, actives largely listed as inhibitors; hit rate 0.37% among 290,000; AID 1721; further: potency means the concentration at half of the fitted maximal effect; on the % scale 0 is the no-effect control and ±100 the full control effect
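qHTS format; LmPK 0.1 nM; substrates PEP 0.5 mM and ADP 0.1 mM. One-hour room-temperature incubation, then coupled luciferase luminescence; 0.5 nM enzyme wells mark activation.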
Numbers without * were called inactive; [ ] = another dose, or the depositor's remark. Shown is part of a subset that was picked to be rich in hits. Unless noted, the call rests on the fitted dose curve; in most records, active means well fitted curve in the direction sought with a large enough effect; inconclusive means small, poorly fitted or top-dose-only effect, or another doubt; inactive means no such curve, though single readings can be large; an effect the other way counts as inactive or inconclusive.

Results for O=C(CCSc1ccccc1)Nc1ccccc1Br ?
TbPYK inhibitor: 2%; Shiga inhibitor: 74*; FBPA Giardia inh: 6%; Sm TGR block: -6%; CHX counter: 40*; LmPK inh: 1%

Results for O=C(CN1C(=O)CCSc2ccccc21)Nc1ccc(C(F)(F)F)cc1 ?
TbPYK inhibitor: -8%; Sm TGR block: -8%

How did CCOC(=O)Nc1ccc2nc3n(c(=O)c2c1)CCCCC3 do in these assays?
TbPYK inhibitor: -18%; Shiga inhibitor: 45*; FBPA Giardia inh: -3%; Sm TGR block: -29%; CHX counter: 31*; LmPK inh: 0%

Results for O=C(C1=C(O)C(=O)N(CCCN2CCOCC2)C1c1ccncc1)c1cc2ccccc2o1 (stereo not drawn) ?
Shiga inhibitor: -11; FBPA Giardia inh: 5%; Sm TGR block: 45µM*; CHX counter: -5; LmPK inh: 1%

Results for COCCn1c(SCC(=O)Nc2ncc(C)s2)nc2sc3c(c2c1=O)CCC3 ?
Shiga inhibitor: 38; FBPA Giardia inh: -5%; Sm TGR block: -7%; CHX counter: 25*; LmPK inh: 7%

What do the screens show for `Cc1ccc(NC(=O)c2c(Cl)n(C)c3ccccc23)cc1`?
TbPYK inhibitor: -3%; Shiga inhibitor: 38; FBPA Giardia inh: -4%; Sm TGR block: -14%; CHX counter: 30*; LmPK inh: -1%

How did O=[N+]([O-])c1nn(-c2ccc(Cl)cc2)n(O)c1=NCc1ccccc1 do in these assays?
TbPYK inhibitor: -1%; Shiga inhibitor: 61; FBPA Giardia inh: -9%; Sm TGR block: -8%; CHX counter: 36*; LmPK inh: 0%

How did COCCn1c(Cc2ccccc2)nnc1SCC(=O)Nc1ccccc1 do in these assays?
TbPYK inhibitor: -9%; Shiga inhibitor: -22; FBPA Giardia inh: 4%; CHX counter: -1; LmPK inh: 5%

How did CN(C)c1ccnc(NCc2ccccc2)c1C#N do in these assays?
TbPYK inhibitor: 3%; Shiga inhibitor: 55*; FBPA Giardia inh: 9%; Sm TGR block: 7%; CHX counter: 30*; LmPK inh: -3%

What do the screens show for `c1ccc(-c2noc(-c3cccnc3)n2)cc1`?
TbPYK inhibitor: -18%; Shiga inhibitor: 99*; FBPA Giardia inh: -3%; Sm TGR block: 1%; CHX counter: 33*; LmPK inh: inconclusive

What do the screens show for `O=C(CCl)NCCN1C(=O)S/C(=C\c2cccnc2)C1=O`?
TbPYK inhibitor: 6%; Shiga inhibitor: 25; FBPA Giardia inh: -4%; Sm TGR block: 40µM*; CHX counter: 8; LmPK inh: -14%

Results for COc1cccc(C(=O)NC(=S)Nc2ccc(N(C)C)cc2)c1 ?
TbPYK inhibitor: 5%; Shiga inhibitor: 102*; FBPA Giardia inh: -5%; Sm TGR block: 16µM*; CHX counter: 34*; LmPK inh: -4%

Results for Cc1nc2ccc(-c3nc4ccc(N)cc4[nH]3)cc2[nH]1 ?
TbPYK inhibitor: -7%; Shiga inhibitor: -6; FBPA Giardia inh: -7%; Sm TGR block: 0%; CHX counter: -1; LmPK inh: -21%

What do the screens show for `COc1ccc(/C=N/Nc2nc(C)cc(-c3ccccc3)n2)cc1OC`?
TbPYK inhibitor: -6%; Shiga inhibitor: 15; FBPA Giardia inh: -10%; Sm TGR block: -22%; CHX counter: 8; LmPK inh: -3%

What do the screens show for `CNC(=O)c1ccc(Nc2nc(-c3ccccc3)nc3ccccc23)cc1`?
TbPYK inhibitor: -4%; Shiga inhibitor: 27; FBPA Giardia inh: -8%; Sm TGR block: 7%; CHX counter: 16*; LmPK inh: -1%

How did O=C1C[C@H](c2ccccc2Cl)N1S(=O)(=O)c1ccccc1[N+](=O)[O-] do in these assays?
Shiga inhibitor: -1; FBPA Giardia inh: 11%; CHX counter: -4

What do the screens show for `CCc1sc(C(=O)Nc2nc(-c3ccccn3)cs2)cc1C`?
TbPYK inhibitor: -8%

Results for CC(=O)NC1Sc2ccccc2N=C1c1ccccc1 (stereo not drawn) ?
TbPYK inhibitor: inconclusive; Shiga inhibitor: 111*; FBPA Giardia inh: -18%; Sm TGR block: 6%; CHX counter: 43*; LmPK inh: inconclusive

Results for Cc1cc(C)n(C(=O)CNC(=O)c2ccc(C(C)(C)C)cc2)n1 ?
TbPYK inhibitor: 4%; Shiga inhibitor: 24; FBPA Giardia inh: -2%; Sm TGR block: -1%; CHX counter: 34*; LmPK inh: 2%

How did CC1CCc2c(sc(NC(=O)C3c4ccccc4Oc4ccccc43)c2C(=O)OC(C)C)C1 (stereo not drawn) do in these assays?
TbPYK inhibitor: 1%; Sm TGR block: -4%

How did Cc1cc(-n2c(=O)[nH]c(=O)n(C)c2=O)ccc1Oc1ccc(S(=O)(=O)C(F)(F)F)cc1 do in these assays?
TbPYK inhibitor: -8%

What do the screens show for `O=C(c1cccn2c(=O)c3cc(Cl)ccc3nc12)N1CCN(c2ccccc2F)CC1`?
TbPYK inhibitor: -4%; Sm TGR block: -4%

What do the screens show for `O=C(O)C(=O)/C(=C\c1ccccc1)c1ccc2ccccc2n1`?
TbPYK inhibitor: 4%; Shiga inhibitor: 89*; FBPA Giardia inh: 0%; Sm TGR block: 0%; CHX counter: 34*; LmPK inh: 7%

How did CC(=O)c1c(C)[nH]c(C(=O)Nc2ccc(S(=O)(=O)N(C)C)cc2)c1C do in these assays?
TbPYK inhibitor: -2%; Shiga inhibitor: 9; FBPA Giardia inh: -2%; Sm TGR block: 4%; CHX counter: 3; LmPK inh: -14%

What do the screens show for `CN1CCN(C(c2ccc(F)cc2)c2sc3nc(-c4ccco4)nn3c2O)CC1` (stereo not drawn)?
TbPYK inhibitor: 6%; Sm TGR block: -1%

How did Cc1nn(-c2ccccc2)c(N)c1Sc1cccc([N+](=O)[O-])c1 do in these assays?
TbPYK inhibitor: inconclusive; Shiga inhibitor: 2; FBPA Giardia inh: -14%; Sm TGR block: -4%; CHX counter: 11; LmPK inh: 1%

How did COc1ccccc1/C=C1\SC(=S)N(CCC(=O)Nc2cccc(O)c2)C1=O do in these assays?
TbPYK inhibitor: 5%; Shiga inhibitor: 27*; FBPA Giardia inh: 1%; Sm TGR block: 0%; CHX counter: 17*; LmPK inh: -2%

Results for CCOC(=O)C1Oc2ccccc2C(c2ccc(C)cc2)=C1C(=O)OC (stereo not drawn) ?
TbPYK inhibitor: 1%; Shiga inhibitor: inactive; FBPA Giardia inh: 1%[89.2 µM]; CHX counter: 19*

Bioassay records as filed in PubChem.
